We go through 23 compounds from article PMC4336329 (PLoS ONE, 2015).

Structures are written as SMILES. About 2,200 (0.71%) of roughly 310,000 compounds showed an effect of 50% or more. Effects have a minus sign here. What follows is part of a selection rich in strong results, with near analogues and random picks from the rest.

In this test the target is human ether-à-go-go-related gene (hERG) potassium channel (human, UniProt Q12809). Briefly: primary screen, population patch clamp on CHO cells stably expressing hERG; higher = less effect of the substance.
Chain of human ether-à-go-go-related gene (hERG) potassium channel (Q12809 whole entry, looked up): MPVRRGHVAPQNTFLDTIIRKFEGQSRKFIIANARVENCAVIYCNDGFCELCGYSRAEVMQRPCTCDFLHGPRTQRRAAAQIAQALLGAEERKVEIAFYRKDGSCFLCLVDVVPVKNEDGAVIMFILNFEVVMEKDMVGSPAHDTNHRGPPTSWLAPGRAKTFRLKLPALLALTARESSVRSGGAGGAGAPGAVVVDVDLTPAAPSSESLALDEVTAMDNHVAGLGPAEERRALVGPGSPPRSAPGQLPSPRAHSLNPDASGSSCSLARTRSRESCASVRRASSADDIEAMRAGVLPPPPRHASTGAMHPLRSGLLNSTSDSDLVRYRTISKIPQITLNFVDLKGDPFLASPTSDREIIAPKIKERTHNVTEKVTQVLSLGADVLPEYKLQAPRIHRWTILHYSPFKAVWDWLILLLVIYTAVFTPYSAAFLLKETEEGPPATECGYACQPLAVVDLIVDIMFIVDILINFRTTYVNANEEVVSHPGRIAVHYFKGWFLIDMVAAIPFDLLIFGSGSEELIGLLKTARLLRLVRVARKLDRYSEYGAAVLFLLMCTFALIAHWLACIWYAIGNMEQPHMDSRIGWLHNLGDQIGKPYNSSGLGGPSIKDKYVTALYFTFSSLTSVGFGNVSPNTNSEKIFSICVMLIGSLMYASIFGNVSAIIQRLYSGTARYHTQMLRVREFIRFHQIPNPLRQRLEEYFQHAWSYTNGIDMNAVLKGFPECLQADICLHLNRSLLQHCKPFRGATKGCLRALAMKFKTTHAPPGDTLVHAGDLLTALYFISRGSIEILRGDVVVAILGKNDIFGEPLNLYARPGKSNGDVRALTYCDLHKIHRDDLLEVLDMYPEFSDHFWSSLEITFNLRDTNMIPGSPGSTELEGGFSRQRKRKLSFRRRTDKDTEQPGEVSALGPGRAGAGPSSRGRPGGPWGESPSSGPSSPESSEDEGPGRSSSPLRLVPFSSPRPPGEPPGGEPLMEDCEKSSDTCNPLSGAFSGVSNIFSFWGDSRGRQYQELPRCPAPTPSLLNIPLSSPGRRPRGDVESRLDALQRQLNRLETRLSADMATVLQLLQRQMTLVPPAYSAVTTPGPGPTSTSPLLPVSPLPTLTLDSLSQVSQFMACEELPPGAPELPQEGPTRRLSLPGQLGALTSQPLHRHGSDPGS
Turning to `COc1cccc(CN(C)CC2CCCN(CCc3ccc(Cl)cc3)C2)c1OC` (centres unmarked), the “hERG current change (%, negative = inhibition) at 1uM” value stood at -3.32%.

`O=C(Nn1cnnc1)c1cc([N+](=O)[O-])cc([N+](=O)[O-])c1`: the “hERG current change (%, negative = inhibition) at 1uM” value is 5.11%.

For the compound `CCOc1ccc(-c2cc(C(=O)O)c3ccccc3n2)cc1`, the “hERG current change (%, negative = inhibition) at 1uM” value is 7.66%.

For `C/C=C(\C)CN1CCC(Oc2cc(C(=O)NC3CC3)ccc2OC)CC1`, the “hERG current change (%, negative = inhibition) at 1uM” value is on record as -59.9%.

Consider `COc1ccc(C(=O)C2CCN(C(=O)c3ccc(C)cc3)CC2)cc1`, for which the “hERG current change (%, negative = inhibition) at 1uM” value came out at -47.7%.

Consider `COc1cccc(C2c3[nH]c4ccccc4c3C[C@H]3C(=O)N(C)CC(=O)N23)c1` (some centres unmarked), for which the “hERG current change (%, negative = inhibition) at 1uM” value is reported as -1.14%.

Consider `CSCC(C)N1CCC(CO)(CCc2ccccc2)CC1` (centres unmarked), for which the “hERG current change (%, negative = inhibition) at 1uM” value is 13.9%.

`COC(=O)c1ccc(CN2CCC(CO)(Cc3ccc(OC)cc3)CC2)cc1`: the “hERG current change (%, negative = inhibition) at 1uM” value was determined as -35.1%.

As for `COc1cc(C(=O)N2CCN(C3CCCCC3)CC2)cc(OC)c1OC.O=C(O)C(=O)O`, the “hERG current change (%, negative = inhibition) at 1uM” value was found to be 14.5%.

Consider `CN1CCN(c2nc(Nc3ccc(F)cc3)nc(Nc3ccc(F)cc3)n2)CC1`, for which the “hERG current change (%, negative = inhibition) at 1uM” value is on record as -0.878%.

Regarding `CN(C)c1ccc(C(=O)Nc2ccc(O)c3c(=O)cc(-c4ccccc4Cl)oc23)cc1`, the “hERG current change (%, negative = inhibition) at 1uM” value is 2.71%.

Regarding `Cc1c(NC(=O)c2ccc(Cl)s2)c(=O)n(-c2ccccc2)n1C`, the “hERG current change (%, negative = inhibition) at 1uM” value is given as 8.57%.

For the compound `CCOc1cc(CO)cc(Br)c1OCC(=O)Nc1ccccc1C`, the “hERG current change (%, negative = inhibition) at 1uM” value was determined as 6.36%.

`COc1ccc(C(=O)N2CCN(C3CCCCC3)CC2)cc1OC.O=C(O)C(=O)O`: the “hERG current change (%, negative = inhibition) at 1uM” value is given as -74.2%.

As to `COc1ccc2cc(C(=O)N3CCCCCC3)sc(=O)c2c1OC`, the “hERG current change (%, negative = inhibition) at 1uM” value was found to be 1.33%.

With `CC(C(=O)N1CCN(c2ccccc2)CC1)c1ccc([N+](=O)[O-])cc1` (centres unmarked), the “hERG current change (%, negative = inhibition) at 1uM” value is on record as -12.2%.

Turning to `O=C(C[n+]1ccc(C(=O)N/N=C/c2ccc(Cl)cc2Cl)cc1)c1ccccc1.[Br-]`, the “hERG current change (%, negative = inhibition) at 1uM” value is given as -63.3%.

`COCCNC(=S)N(CCN(C)C)Cc1cc2cc3c(cc2[nH]c1=O)OCO3`: the “hERG current change (%, negative = inhibition) at 1uM” value was 15.5%.

`Cc1nc(COc2ccc(C(=O)NCc3ccccc3CN3CCCCC3)cc2)cs1`: the “hERG current change (%, negative = inhibition) at 1uM” value was determined as -10.6%.

As for `Cc1cc(N2CCN(S(=O)(=O)c3ccc(Cl)c(Cl)c3)CC2)c2ccccc2n1`, the “hERG current change (%, negative = inhibition) at 1uM” value came out at 4.58%.

For the compound `CCOC(=O)Cn1c(=O)oc2cc(S(=O)(=O)N(C)c3cccc(C)c3)ccc21`, the “hERG current change (%, negative = inhibition) at 1uM” value is recorded as -1.77%.

For `COc1cc(NC(=O)C(C)Oc2ccccc2)c(C(=O)O)cc1OC` (centres unmarked), the “hERG current change (%, negative = inhibition) at 1uM” value came to 9.7%.

In the case of `CN1C(=O)CSc2ccc(NC(=O)Nc3ccccn3)cc21`, the “hERG current change (%, negative = inhibition) at 1uM” value was 8.01%.
